Out of some 16,000 compounds screened, about 2,600 (16%) were called active. About 20% were inconclusive and are not listed. Calls come from the whole dose curve; as a rule, active = well fitted curve in the direction sought with a large enough effect; inconclusive = small, poorly fitted or top-dose-only effect, or effect the other way; inactive = no such curve, though single readings can be large or run the other way. Only a sample is shown.
% is set by controls: 0 for no effect and ±100 for the full control effect.

For this assay, the target named is Cytochrome P450 2D6 (Homo sapiens) (UniProt P10635). In words: Cytochrome panel assay with activity outcomes. The settings on record: recombinant CYP, pro-luciferin dealkylation, luminescence, p450-cyp2d6; series mostly up to 57.1 µM.
Cytochrome P450 2D6 (Homo sapiens), sequence (P10635 whole entry, looked up): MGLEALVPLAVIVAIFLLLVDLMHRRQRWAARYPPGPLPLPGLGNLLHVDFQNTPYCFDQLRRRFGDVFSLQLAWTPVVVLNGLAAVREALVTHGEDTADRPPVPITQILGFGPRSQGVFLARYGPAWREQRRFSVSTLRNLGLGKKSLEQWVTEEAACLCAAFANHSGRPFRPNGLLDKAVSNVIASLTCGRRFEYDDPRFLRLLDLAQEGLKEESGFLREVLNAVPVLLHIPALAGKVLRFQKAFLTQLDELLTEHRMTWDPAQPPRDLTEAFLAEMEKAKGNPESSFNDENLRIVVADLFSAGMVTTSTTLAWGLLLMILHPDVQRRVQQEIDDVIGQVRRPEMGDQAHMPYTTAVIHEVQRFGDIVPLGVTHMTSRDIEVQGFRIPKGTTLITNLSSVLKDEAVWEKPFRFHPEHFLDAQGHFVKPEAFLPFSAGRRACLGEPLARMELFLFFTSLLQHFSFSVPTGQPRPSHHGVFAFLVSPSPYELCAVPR
For orientation: AC50 means the concentration giving half of the maximal activity seen. For the compound `CCOC(=O)N1CCN(C(=O)c2ccc(OC)c(OC)c2)CC1`, the AC50 result was “inactive”. Consider `COc1ccc(OCc2nnc(SCC(=O)O)n2N)cc1`, for which the AC50 entry is “inactive”. On the same count and under the same terms, as for `COc1ccc(NC(=O)CC2C(=O)N(c3cccc(OC)c3)C(=O)N2C2CCCCC2)cc1` (stereo unspecified), the entry is “inactive”.

For the compound `O=C(O)Cc1c(O)ccc2ccccc12`, the activity, negative = inhibition was 2.9% [at 11.4 µM] (inactive). For the compound `CC(C)(C)C1CCC(OCC(O)CN2CCN(c3ccccc3)CC2)CC1` (stereo unspecified), the AC50 is 6.31 µM (active).

With `Cc1c(NC(=O)CN2CCN(c3ccccc3)CC2)c(=O)n(-c2ccccc2)n1C`, the AC50 result was “inactive”. Still for that read-out and setting: then `Nc1ccc(O)c(C(=O)O)c1`, with “inactive”; and `C[C@H](N[C@@H](C)COc1ccccc1)[C@H](O)c1ccc(O)cc1`, with 0.316 µM (active); and `Cc1cc(C)c(C#N)c(Oc2ccc(F)cc2)n1`, with “inactive”. The same measure, in the same setting: then `CCc1c(O)nc2sc3ccccc3n2c1=O`, with “inactive”; and `C/C(=C\C1CCCCC1)C(NC(=O)c1ccc(C(F)(F)F)cc1)c1ccc(-c2ccccc2)cc1` (stereo unspecified), with “inactive”.

Take `CCCN(CCC)CCCNC(=O)c1cc2cc3ccc(OC)cc3nc2o1`: the AC50 entry was “inactive”. Regarding `N#Cc1c2c(c(-n3cnc4ccccc43)n3c1nc1ccccc13)CCC2`, the AC50 result was “inactive”. For the compound `N[C@H](CCC(=O)N[C@H](CSN=O)C(=O)NCC(=O)O)C(=O)O`, the AC50 result was “inactive”. Same read-out and setting: then `CC[N+](CC)(CC)CC(=O)Nc1c(C)cccc1C`, with “inactive”; and `Fc1ccc(SCCc2ccncc2)cc1`, with 5.01 µM (active); and `O=C1N=C(N2CCOCC2)S/C1=C\C=C/c1ccccc1`, with “inactive”.

As for `CC(=O)NCCc1c(Cc2ccccc2)[nH]c2ccccc12`, the AC50 entry was “inactive”. Still for that read-out and setting: as for `O=C(c1ccco1)N1CCC2(CC1)CN(c1ccccc1)C2`, the entry is “inactive”; as for `CC(C)=CCC1=C(OCC(=O)O)C(=O)c2ccccc2C1=O`, 3.16 µM (active). In the case of `O=C(CCN1CCCCC1)c1csc2ccccc12`, the AC50 was 1 µM (active). Still for that read-out and setting: as for `CCC(=O)N1CCN(C(=O)c2ccccc2)CC1`, the entry is “inactive”. As to `Cc1nc2cccc([N+](=O)[O-])c2n1CCCN(C)C`, the activity, negative = inhibition was 3.67% [at 11.4 µM] (inactive).

Take `O=P(O)(CCP(=O)(O)c1ccccc1)c1ccccc1`: the activity, negative = inhibition was 0.684% [at 11.4 µM] (inactive). With `Fc1ccc(CSc2nnc(-c3cc4c(s3)-c3ccccc3CC4)o2)cc1`, the AC50 result was “inactive”.

For `O=C(O)c1nnsc1-c1csnn1`, the activity, negative = inhibition was -6.92% [at 11.4 µM] (inactive).

As for `CN1CCCC[C@@H]1CCN1CCCCC1`, the activity, negative = inhibition is -1.48% [at 11.4 µM] (inactive).

As for `COc1ccccc1CNc1ncncc1-c1ccccc1OC`, the AC50 is 10 µM (active). The same measure, in the same setting: as for `O=S(=O)(c1ccccc1)N1CCC2(CC1)CN(C(c1ccccc1)c1ccccc1)C2`, the figure is 2.51 µM (active). On to `COc1ccc(CNc2ncncc2-c2ccc(N(C)C)cc2)c(OC)c1`, for which the AC50 is 10 µM (active). In the case of `CC(C)[C@H](NC(=O)OC(C)(C)C)[C@@H](O)CC(=O)OC(C)(C)C`, the AC50 was 3.16 µM (active). Same read-out and setting: as for `Cc1nc(N=Nc2cc(S(=O)(=O)O)ccc2S(=O)(=O)O)c(COP(=O)(O)O)c(C=O)c1O`, the entry is “inactive”; as for `c1ccc2cc(NCNc3ccc4ccccc4c3)ccc2c1`, 1 µM (active); as for `CCOC(=O)c1c(-c2ccc(OC)cc2)csc1NC(=O)CCN1C(=O)c2ccccc2C1=O`, “inactive”. Same read-out and setting: as for `Cc1ccc(-c2nc3ccccc3s2)cc1NC(=S)NC(=O)c1ccccc1`, the entry is “inactive”.

With `COc1ccccc1CN1CCCC2(CCN(S(C)(=O)=O)CC2)C1`, the AC50 is 0.0631 µM (active). The same measure, in the same setting: then `S=c1[nH]nc(CCc2ccccc2)n1Cc1ccccc1`, with “inactive”; and `COc1ccc(CCNC(=O)c2nnn(CC(=O)Nc3ccccc3C)c2N)cc1OC`, with “inactive”; and `CS(=O)(=O)Nc1cccc(-c2nc(NCc3cccs3)c3ccccc3n2)c1`, with 10 µM (active). `O=C1CCC(c2ccccc2)(c2ccccc2)CC1`: the activity, negative = inhibition was 9.99% [at 11.4 µM] (inactive). In the case of `C[C@H]1NC(=O)NC1=O`, the AC50 entry was “inactive”. With `CC(C)=CCC/C(C)=C/CO/N=C1/C[C@@H](O)[C@@H](O)[C@@H]2[C@@H]3C(=O)N(C[C@@H]4CCCO4)C(=O)[C@H]3CC[C@H]12`, the activity, negative = inhibition was -9.15% [at 11.4 µM] (inactive). Regarding `COc1cccc(Cn2c(=O)cnc3cnc(OC)nc32)c1`, the AC50 result was “inactive”. The same measure, in the same setting: as for `COC(=O)C1=C(NC(=O)c2cccc(OC)c2)CCS1`, the entry is “inactive”. Regarding `O=C(OCc1nc2ccccc2s1)c1ccc(Br)s1`, the AC50 entry is “inactive”. The same measure, in the same setting: as for `CCOc1ccc(CNC(=O)C2CC(=O)N(C3CCCC3)C2)cc1OC` (stereo unspecified), the entry is “inactive”. The same measure, in the same setting: as for `Cc1cccc(C(=O)O/N=C(\N)c2cccc([N+](=O)[O-])c2)c1`, the entry is “inactive”. Still for that read-out and setting: then `O=C(NNC(=O)c1ccccc1-n1cccc1)c1ccc(Cl)c(Cl)c1`, with “inactive”.

`C[C@@H](CCc1ccc(O)cc1)NCCc1ccc(O)c(O)c1`: the AC50 entry is “inactive”.

As to `O=C(Nc1cccnc1)c1ccc2snnc2c1`, the AC50 was 15.8 µM (active). Same read-out and setting: as for `COCC(=O)N1CCC2(CCCN(C(=O)Nc3ccccc3)C2)CC1`, the entry is “inactive”; as for `Cc1ncc(N=Nc2ccccc2Cl)c(-c2ccccc2)n1`, “inactive”.

For the compound `CC(C)Cc1ccc([C@H](C)C(=O)O)cc1`, the AC50 result was “inactive”.

For `C[C@@H]1CCCN(CP(=O)(c2ccccc2)c2ccccc2)C1`, the activity, negative = inhibition is 6.3% [at 11.4 µM] (inactive).

As to `O=c1ccc(NS(=O)(=O)c2ccccc2)cn1Cc1ccc(Cl)c(Cl)c1`, the AC50 was 14.1 µM (active). The same measure, in the same setting: then `COc1ccc(-c2nc3cnc(N4CCN(C)CC4)nc3n(CCC#N)c2=O)cc1`, with “inactive”; and `CC1=C/C(=C(/c2ccc(O)c(C)c2)c2ccccc2C(=O)O)C=CC1=O`, with 1.58 µM (active); and `O[C@H](CCCN1CCN(c2ncc(F)cn2)CC1)c1ccc(F)cc1`, with “inactive”.

Take `COC(=O)c1ccccc1NC(=O)c1ccc(Cn2cc(Cl)cn2)o1`: the AC50 result was “inactive”. Take `COc1ccc(C(=O)n2c(SC)nc3cc4c(cc32)OCCO4)cc1`: the AC50 entry is “inactive”. On the same count and under the same terms, then `Cn1c(CN2CCCC2)nc2cc(NC(=O)C3CCCCC3)ccc21`, with “inactive”; and `COc1ccccc1/C=N/NC(=Nc1ccc(C)cc1)c1nc2ccccc2s1`, with “inactive”. As for `CC(=O)N1CCC2(CC1)CN(c1ccccc1)C2`, the AC50 result is “inactive”. Take `Nc1ncnc2c1ncn2C1CCCC1`: the AC50 entry was “inactive”. Take `N#CCCn1c(=O)cnc2cnc(OCc3ccccc3)nc21`: the AC50 entry was “inactive”.

With `Cc1ccc(S(=O)(=O)O[C@@H]2[C@H]([C@@H]3COC(C)(C)O3)O[C@H]3OC(C)(C)O[C@@H]32)cc1`, the activity, negative = inhibition was 5.58% [at 11.4 µM] (inactive). As to `O=C(O)c1ccc(NCc2nc3cc4ccccc4cc3[nH]2)cc1`, the activity, negative = inhibition was 3.49% [at 11.4 µM] (inactive).

With `COC(=O)c1sccc1NC(=O)c1cc(-c2ccc(C)cc2)nc2ccccc12`, the AC50 entry was “inactive”. The same measure, in the same setting: then `O=c1[nH]n(-c2cccc3cccnc23)c(=O)c2ccccc12`, with “inactive”. Take `CN(C)Cc1ccccc1-c1ccc2ncnc(NC3CCNCC3)c2c1`: the AC50 was 10 µM (active). Same read-out and setting: as for `CN(C)c1ccc(-c2nc(-n3ccnc3)c3ccccc3n2)cc1`, the figure is 7.94 µM (active). Still for that read-out and setting: as for `N#Cc1ccccc1NC(=O)Nc1cccs1`, the entry is “inactive”; as for `NC(=O)N[C@H]1NC(=O)NC1=O`, “inactive”.

As to `Cc1ccc(NC(=O)CCC(=O)NNC(=O)c2ccco2)cc1C`, the AC50 entry is “inactive”. On the same count and under the same terms, as for `O=C(Cn1c(C(F)(F)F)nc2ccccc21)c1ccc(F)cc1`, the entry is “inactive”; as for `Cc1cnc(CNc2cc(-c3ccccc3C)ncn2)cn1`, “inactive”.

Regarding `Cc1c(Nc2cc(N3CCCC(C)C3)c3nonc3c2[N+](=O)[O-])c(=O)n(-c2ccccc2)n1C` (stereo unspecified), the AC50 entry is “inactive”. On the same count and under the same terms, then `CCOc1ccc(NC(=O)N2CCC(c3ccc(C)cc3)C2)cc1` (stereo unspecified), with “inactive”; and `COc1ccc(C2=C(C#N)C(=O)OC2)cc1`, with “inactive”.

As to `CO[C@H]1COC(=O)[C@@H](C)COC(=O)[C@@H](COCc2ccccc2)NC(=O)C/C=C\[C@H]1C`, the activity, negative = inhibition is 6.49% [at 11.4 µM] (inactive). Turning to `CCOC(=O)C1=C(C)NC(=O)N[C@@H]1c1coc2cc(C)cc(C)c2c1=O`, the activity, negative = inhibition is 0.866% [at 11.4 µM] (inactive).

With `CCOC(=O)C(=Cc1ccc(F)cc1)C(=O)OCC`, the AC50 result is “inactive”. Still for that read-out and setting: as for `CC(C(=O)NC1CCCC1)N(C(=O)c1snc(C(N)=O)c1N)c1ccc2c(c1)OCCO2` (stereo unspecified), the figure is 14.1 µM (active); as for `COc1ncc2nc(C)c(=O)n(-c3ccccc3)c2n1`, “inactive”; as for `CC(=NCCN1CCN(C(=S)Nc2ccccc2)CC1)C1=C(O)CC(C)(C)CC1=O`, “inactive”. Still for that read-out and setting: as for `COc1ccccc1CN1CCC2(CC1)CCN(C(=O)c1c(C)noc1C)CC2`, the figure is 7.94 µM (active). Still for that read-out and setting: as for `CN1CCCC2(CCN(C(=O)c3cccn3C)CC2)C1`, the entry is “inactive”. For the compound `CCn1nc2cc(C(=O)NCC34CC5CC(CC(C5)C3)C4)ccc2c1OC`, the AC50 result is “inactive”. On the same count and under the same terms, then `CN(CCc1ccc(Cl)c(Cl)c1)CCN1CCCCCC1`, with 0.126 µM (active); and `CS(=O)(=O)N1CCC[C@@]2(CCN(c3ccccn3)C2)C1`, with “inactive”.

In the case of `CCCCCCCCN1C(=O)N(C)C(N(O)C(=O)NC)C1(C)C` (stereo unspecified), the AC50 result is “inactive”.

For the compound `CCN(CC)Cc1nc2c(c(=O)[nH]1)C1(CCCC1)Cc1ccccc1-2`, the AC50 entry was “inactive”. On the same count and under the same terms, then `O=C(O)c1cc(=O)cc(C(=O)O)[nH]1`, with “inactive”; and `CCN(C(=S)Nc1ccccc1F)C1CCCCC1`, with “inactive”; and `CCOC(=O)c1c(C)nc2c(c1-c1ccccc1)C(=O)CCC2`, with “inactive”. With `C=C1CC[C@H](O)C/C1=C/C=C1\CCC[C@]2(C)[C@H]1CC[C@H]2[C@@H](C)/C=C\[C@@H](C)C(C)C`, the AC50 result was “inactive”. On to `C[C@H]1CC(C)(C)C[C@@](OCCN2CCCCC2)(c2ccccc2)C1`, for which the AC50 was 0.631 µM (active). The same measure, in the same setting: as for `COc1ccc(C(=O)NC(=S)NC(C)(C)C)cc1Br`, the entry is “inactive”; as for `CCC(C)NC(=O)C1CCN(C(=O)c2ccccc2)CC1` (stereo unspecified), “inactive”; as for `CC(=O)Nc1nc2ccccc2n1Cc1ccccc1`, “inactive”. Consider `CN(C)/C=C/C(=O)c1ccc(Cl)cc1`, for which the AC50 entry is “inactive”.

(Values after PubChem BioAssay AID1851 (National Center for Advancing Translational Sciences (NCATS), 2009).)
